Laboratory results published in the supplement of paper PMC10849652.
Targets with a hit are over-represented here; the source holds about 7,900 in all. About 0.6% of all pairs of compound and target were hits.

Key:
Test in all cases: log2 fold change, soluble protein after heating vs DMSO (PISA); higher = thermal stabilisation; K562 cells, 10 uM, 30 min; active = over 0.2 and 3.5 SD of the protein, either way, in both replicates (recomputed)
bafetinib = compound: Cc1ccc(NC(=O)c2ccc(CN3CC[C@H](N(C)C)C3)c(C(F)(F)F)c2)cc1Nc1nccc(-c2cncnc2)n1 [bafetinib]
Procedure, shortened: (§1)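 Thermal stability values are relative to control samples and come from duplicates. They are expressed as log2 fold changes. For measurement, K562 cells (2×10^6 cells/mL) received 10 μM compound for 30 min, and aliquots were heated for 3 min over 48°C-58°C, pooled, and extracted at 4°C in PBS with 0.5% NP-40. Soluble protein, the supernatant after 21,000xg for 90 min, was quantified by TMTpro 16plex LC-MS/MS with equalised channel sums.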

[1] = compound: Cc1cccc(CC(=O)N2CCc3c2ccc(-c2cn(C)c4ncnc(N)c24)c3F)n1
Procedure, shortened: as §1

nilotinib = compound: Cc1cn(-c2cc(NC(=O)c3ccc(C)c(Nc4nccc(-c5cccnc5)n4)c3)cc(C(F)(F)F)c2)cn1 [nilotinib]
Procedure, shortened: as §1

[2] = compound: Cc1nc(Nc2n[nH]c3c2CN(C(=O)N[C@H](CN(C)C)c2ccccc2)C3(C)C)c2sccc2n1
Procedure, shortened: as §1

dasatinib = compound: Cc1nc(Nc2ncc(C(=O)Nc3c(C)cccc3Cl)s2)cc(N2CCN(CCO)CC2)n1 [dasatinib]
Procedure, shortened: as §1

[3] = compound: Cc1ncc(-c2ccnc(Nc3ccc(S(C)(=O)=O)cc3)n2)n1C(C)C
Procedure, shortened: as §1

[4] = compound: Cn1cc(-c2ccc3c(c2)CCN3C(=O)Cc2cccc(C(F)(F)F)c2)c2c(N)ncnc21
Procedure, shortened: as §1

[5] = compound: Cn1cc(-c2ccc3nnc(C(F)(F)c4ccc5ncccc5c4)n3n2)cn1
Procedure, shortened: as §1

tipifarnib = compound: Cn1cncc1[C@@](N)(c1ccc(Cl)cc1)c1ccc2c(c1)c(-c1cccc(Cl)c1)cc(=O)n2C [tipifarnib]
Procedure, shortened: as §1

mubritinib = compound: FC(F)(F)c1ccc(/C=C/c2nc(COc3ccc(CCCCn4ccnn4)cc3)co2)cc1 [mubritinib]
Procedure, shortened: as §1

[6] = compound: NC(=O)Nc1cc(-c2cccc(F)c2)sc1C(=O)N[C@H]1CCCNC1
Procedure, shortened: as §1

[7] = compound: NC(=O)c1cnc(N[C@@H]2CCCC[C@@H]2N)nc1Nc1cccc(-n2nccn2)c1
Procedure, shortened: as §1

[8] = compound: NC1(c2ccc(-c3nc4ccn5c(=O)[nH]nc5c4cc3-c3ccccc3)cc2)CCC1
Procedure, shortened: as §1

entinostat = compound: Nc1ccccc1NC(=O)c1ccc(CNC(=O)OCc2cccnc2)cc1 [entinostat]
Procedure, shortened: as §1

vorinostat = compound: O=C(CCCCCCC(=O)Nc1ccccc1)NO [vorinostat]
Procedure, shortened: as §1

citarinostat = compound: O=C(CCCCCCNC(=O)c1cnc(N(c2ccccc2)c2ccccc2Cl)nc1)NO [citarinostat]
Procedure, shortened: as §1

silmitasertib = compound: O=C(O)c1ccc2c(c1)nc(Nc1cccc(Cl)c1)c1ccncc12 [silmitasertib]
Procedure, shortened: as §1

[9] = compound: O=C1NC(=O)C(c2cnc3ccccn23)=C1c1cn2c3c(cc(F)cc13)CN(C(=O)N1CCCCC1)CC2
Procedure, shortened: as §1

[10] = compound: c1cc(OCCN2CCCCC2)cc(-c2n[nH]c3ccc(-c4nnc[nH]4)cc23)c1
Procedure, shortened: as §1

[11] = compound: NCC(=O)Nc1ccc(-n2nc(C(F)(F)F)cc2-c2ccc3c(ccc4ccccc43)c2)cc1
Procedure, shortened: as §1

Measured: log2 fold change

LRBA, A0A494BZW2
inactive: bafetinib -0.041 | [1] 0.044 | nilotinib 0.019 | [2] -0.016 | dasatinib -0.144 | [3] 0.053 | [4] -0.076 | [5] 0.123 | tipifarnib -0.26 | mubritinib -0.03 | [6] 0.036 | [7] -0.031 | [8] -0.114 | entinostat 0.232 | vorinostat -0.032 | citarinostat 0.03 | silmitasertib 0.011 | [9] 0.063 | [10] 0.028

KCNK5 (UniProt O95279)
inactive: bafetinib -0.31 | [1] 0.025 | dasatinib -0.472 | [4] 0.139 | tipifarnib -0.183 | mubritinib 0.076 | [6] -0.066 | [8] 0.16 | entinostat 0.031 | vorinostat -0.102 | citarinostat 0.198 | silmitasertib 0.093 | [9] 0.004 | [10] 0.005

ITM2C (UniProt Q9NQX7)
UniProt Q9NQX7, sequence (Q9NQX7 whole entry, looked up): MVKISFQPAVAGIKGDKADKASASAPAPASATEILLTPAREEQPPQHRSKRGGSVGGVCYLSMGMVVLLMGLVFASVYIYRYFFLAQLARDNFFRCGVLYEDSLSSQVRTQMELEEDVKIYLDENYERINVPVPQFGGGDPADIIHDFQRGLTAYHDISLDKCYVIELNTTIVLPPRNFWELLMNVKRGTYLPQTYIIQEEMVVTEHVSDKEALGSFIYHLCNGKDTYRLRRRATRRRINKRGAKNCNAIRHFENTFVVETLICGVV
inactive: bafetinib -0.064 | [1] -0.127 | nilotinib 0.099 | [2] -0.018 | dasatinib 0.024 | [3] 0.127 | [4] 0.09 | [5] 0.038 | tipifarnib 0.039 | [6] -0.309 | [7] -0.009 | [11] -0.133 | entinostat 0.164 | vorinostat -0.032 | [9] 0.029

MCM10 (UniProt Q7L590)
UniProt Q7L590, sequence (Q7L590 whole entry, looked up): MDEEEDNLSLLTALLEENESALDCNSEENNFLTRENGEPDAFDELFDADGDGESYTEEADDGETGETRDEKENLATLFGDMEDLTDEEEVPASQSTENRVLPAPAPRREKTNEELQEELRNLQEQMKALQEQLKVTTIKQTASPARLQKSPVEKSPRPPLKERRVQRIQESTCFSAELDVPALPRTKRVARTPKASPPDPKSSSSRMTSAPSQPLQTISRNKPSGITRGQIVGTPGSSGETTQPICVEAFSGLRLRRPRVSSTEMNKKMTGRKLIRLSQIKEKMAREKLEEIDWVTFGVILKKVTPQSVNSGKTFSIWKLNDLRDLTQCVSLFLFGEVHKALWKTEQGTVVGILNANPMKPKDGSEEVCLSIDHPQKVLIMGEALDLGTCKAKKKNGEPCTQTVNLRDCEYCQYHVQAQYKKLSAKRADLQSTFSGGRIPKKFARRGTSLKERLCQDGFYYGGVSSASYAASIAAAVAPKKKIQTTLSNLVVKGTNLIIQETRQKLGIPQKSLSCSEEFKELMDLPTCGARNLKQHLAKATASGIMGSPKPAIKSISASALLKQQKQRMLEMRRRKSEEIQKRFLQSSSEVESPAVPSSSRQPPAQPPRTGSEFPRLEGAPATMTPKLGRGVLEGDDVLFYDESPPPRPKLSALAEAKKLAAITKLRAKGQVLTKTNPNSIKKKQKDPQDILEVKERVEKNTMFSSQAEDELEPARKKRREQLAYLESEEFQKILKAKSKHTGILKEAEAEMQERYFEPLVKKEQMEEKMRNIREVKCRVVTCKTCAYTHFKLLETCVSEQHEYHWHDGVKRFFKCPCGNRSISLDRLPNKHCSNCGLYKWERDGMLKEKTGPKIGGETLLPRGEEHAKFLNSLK
inactive: bafetinib 0.182 | [1] -0.044 | nilotinib 0.046 | [2] -0.001 | [3] -0.008 | tipifarnib -0.155 | mubritinib 0.09 | [8] 0.002 | [11] -0.085 | entinostat 0.224 | vorinostat 0.021 | citarinostat 0.143 | silmitasertib -0.129 | [9] 0.134 | [10] 0.107
active: [6] 0.522

METAP1D (UniProt Q6UB28)
inactive: bafetinib -0.089 | nilotinib -0.114 | [2] 0.036 | dasatinib 0.007 | [3] 0.079 | [4] -0.034 | [5] -0.071 | tipifarnib -0.023 | mubritinib 0.028 | [6] 0.061 | [7] 0.252 | [8] -0.033 | [11] 0.073 | entinostat -0.071 | citarinostat 0.098 | silmitasertib 0.064 | [9] -0.099 | [10] -0.04

MAN2B2 (UniProt Q9Y2E5)
UniProt Q9Y2E5, sequence (Q9Y2E5 whole entry, looked up): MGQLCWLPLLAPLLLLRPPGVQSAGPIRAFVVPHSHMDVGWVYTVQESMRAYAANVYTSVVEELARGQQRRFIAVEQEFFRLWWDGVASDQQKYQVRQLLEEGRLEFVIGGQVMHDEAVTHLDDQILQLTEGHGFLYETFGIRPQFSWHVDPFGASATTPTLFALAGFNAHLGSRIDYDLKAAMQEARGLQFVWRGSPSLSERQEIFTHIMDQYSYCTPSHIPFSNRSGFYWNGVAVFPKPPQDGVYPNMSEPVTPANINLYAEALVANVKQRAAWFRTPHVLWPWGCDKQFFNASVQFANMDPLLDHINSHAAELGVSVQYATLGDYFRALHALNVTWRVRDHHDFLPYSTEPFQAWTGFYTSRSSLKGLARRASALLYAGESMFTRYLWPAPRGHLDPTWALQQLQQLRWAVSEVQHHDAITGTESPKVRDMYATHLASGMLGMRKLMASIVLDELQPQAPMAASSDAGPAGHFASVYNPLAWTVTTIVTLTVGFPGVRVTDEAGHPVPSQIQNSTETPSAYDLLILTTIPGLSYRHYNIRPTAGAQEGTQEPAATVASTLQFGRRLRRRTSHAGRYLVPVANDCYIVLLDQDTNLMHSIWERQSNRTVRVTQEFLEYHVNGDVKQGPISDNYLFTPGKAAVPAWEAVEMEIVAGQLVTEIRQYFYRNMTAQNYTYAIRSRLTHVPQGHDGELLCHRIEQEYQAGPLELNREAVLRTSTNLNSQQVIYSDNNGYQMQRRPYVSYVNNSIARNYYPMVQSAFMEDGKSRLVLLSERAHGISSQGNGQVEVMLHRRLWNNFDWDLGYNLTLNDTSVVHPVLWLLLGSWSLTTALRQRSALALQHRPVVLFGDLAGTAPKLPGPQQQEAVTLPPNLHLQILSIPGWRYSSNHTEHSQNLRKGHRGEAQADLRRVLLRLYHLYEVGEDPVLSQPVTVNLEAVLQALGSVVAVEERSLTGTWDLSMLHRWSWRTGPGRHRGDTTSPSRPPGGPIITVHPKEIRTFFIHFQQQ
inactive: bafetinib -0.302 | nilotinib -0.171 | [2] 0.057 | dasatinib 0.013 | [3] -0.023 | [5] -0.088 | tipifarnib 0.093 | mubritinib 0.147 | [6] 0.063 | [7] -0.099 | [8] -0.262 | [11] 0.089 | entinostat -0.018 | citarinostat 0.089 | silmitasertib -0.029 | [9] -0.058 | [10] -0.005

MED7 (UniProt O43513)
UniProt O43513, sequence (O43513 whole entry, looked up): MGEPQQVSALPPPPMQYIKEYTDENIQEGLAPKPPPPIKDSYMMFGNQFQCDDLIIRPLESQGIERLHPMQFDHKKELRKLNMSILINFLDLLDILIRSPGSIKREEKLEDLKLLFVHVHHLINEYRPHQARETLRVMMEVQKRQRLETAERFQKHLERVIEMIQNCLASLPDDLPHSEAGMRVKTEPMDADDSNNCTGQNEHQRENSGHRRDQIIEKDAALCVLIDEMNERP
inactive: bafetinib 0.191 | nilotinib -0.029 | [2] -0.041 | dasatinib -0.063 | [3] 0.094 | [4] -0.05 | [5] 0.069 | tipifarnib 0.271 | [6] 0.034 | [7] 0.122 | [11] -0.041 | entinostat -0.16 | [9] -0.085

MFSD1 isoform 6 (UniProt Q9H3U5)
UniProt Q9H3U5, sequence (Q9H3U5 whole entry, looked up): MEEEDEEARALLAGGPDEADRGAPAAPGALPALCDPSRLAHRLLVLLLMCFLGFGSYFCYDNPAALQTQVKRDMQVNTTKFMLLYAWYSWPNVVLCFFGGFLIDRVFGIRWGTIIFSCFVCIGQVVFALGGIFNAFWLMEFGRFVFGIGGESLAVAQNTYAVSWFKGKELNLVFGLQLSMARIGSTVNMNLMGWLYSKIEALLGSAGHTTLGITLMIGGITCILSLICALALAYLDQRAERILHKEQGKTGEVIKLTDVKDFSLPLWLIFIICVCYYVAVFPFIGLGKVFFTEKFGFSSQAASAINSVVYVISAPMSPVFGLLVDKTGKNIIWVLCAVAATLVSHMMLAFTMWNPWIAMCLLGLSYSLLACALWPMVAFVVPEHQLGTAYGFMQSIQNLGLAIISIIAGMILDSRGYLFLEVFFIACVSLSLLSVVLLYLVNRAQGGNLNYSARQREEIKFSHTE
active: [8] -0.308
inactive: bafetinib -0.123 | [1] 0.066 | nilotinib -0.017 | [2] 0.046 | [3] -0.016 | [4] -0.034 | [5] 0.033 | tipifarnib 0.05 | mubritinib 0.005 | [6] 0.02 | [7] -0.066 | [11] -0.098 | entinostat -0.019 | vorinostat -0.053 | citarinostat 0.03 | silmitasertib -0.008 | [9] 0.067 | [10] 0.043

MELK (UniProt Q14680)
UniProt Q14680, sequence (Q14680 whole entry, looked up): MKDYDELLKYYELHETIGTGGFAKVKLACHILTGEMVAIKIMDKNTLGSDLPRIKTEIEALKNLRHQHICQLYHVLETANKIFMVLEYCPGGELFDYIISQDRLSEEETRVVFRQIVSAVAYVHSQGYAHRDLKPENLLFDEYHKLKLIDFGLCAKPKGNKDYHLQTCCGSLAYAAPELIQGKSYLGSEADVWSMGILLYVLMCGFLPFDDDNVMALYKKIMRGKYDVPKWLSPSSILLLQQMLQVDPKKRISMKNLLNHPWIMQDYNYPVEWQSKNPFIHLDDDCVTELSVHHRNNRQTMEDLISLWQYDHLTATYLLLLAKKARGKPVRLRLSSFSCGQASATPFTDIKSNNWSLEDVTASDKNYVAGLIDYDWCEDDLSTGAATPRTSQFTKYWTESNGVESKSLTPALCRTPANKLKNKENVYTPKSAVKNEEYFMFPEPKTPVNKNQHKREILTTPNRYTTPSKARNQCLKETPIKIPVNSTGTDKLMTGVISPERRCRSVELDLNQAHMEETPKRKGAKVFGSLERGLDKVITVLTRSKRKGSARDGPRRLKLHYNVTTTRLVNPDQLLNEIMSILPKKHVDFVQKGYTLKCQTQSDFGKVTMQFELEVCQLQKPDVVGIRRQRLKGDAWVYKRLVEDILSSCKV
inactive: bafetinib -0.06 | [1] 0.086 | nilotinib 0.033 | dasatinib -0.149 | [3] 0.14 | [4] -0.092 | tipifarnib 0.097 | [6] -0.384 | [7] -0.128 | entinostat -0.052 | vorinostat 0.062 | citarinostat -0.001 | [9] -0.016 | [10] -0.366
active: [2] -1.04

ITM2B (UniProt Q9Y287)
active: silmitasertib 0.38
inactive: bafetinib -0.112 | nilotinib 0.006 | [2] -0.062 | dasatinib 0.006 | [3] 0.033 | [4] 0.035 | [5] -0.04 | tipifarnib 0.006 | mubritinib 0.059 | [6] -0.036 | [7] 0.091 | [8] -0.144 | [11] 0.021 | entinostat -0.083 | citarinostat -0.006 | [9] 0.109 | [10] -0.178

MFSD11 (UniProt O43934)
inactive: bafetinib -0.047 | [1] -0.032 | nilotinib -0.038 | [2] 0.046 | dasatinib -0.004 | [3] -0.119 | [4] 0.17 | tipifarnib -0.047 | mubritinib 0.063 | [6] 0.035 | [7] 0.038 | [8] -0.202 | [11] 0.002 | entinostat -0.112 | vorinostat -0.028 | citarinostat -0.096 | silmitasertib 0.044 | [9] -0.04 | [10] 0.063

IL10RB (UniProt Q08334)
inactive: bafetinib -0.079 | [1] -0.031 | nilotinib 0.026 | [2] 0.151 | dasatinib 0.068 | [3] 0.105 | tipifarnib 0.126 | [6] -0.113 | [7] -0.121 | [11] -0.031 | vorinostat 0.109 | citarinostat 0.055 | [9] 0.062 | [10] -0.026
active: entinostat -0.431

KXD1 (UniProt Q9BQD3)
UniProt Q9BQD3, sequence (Q9BQD3 whole entry, looked up): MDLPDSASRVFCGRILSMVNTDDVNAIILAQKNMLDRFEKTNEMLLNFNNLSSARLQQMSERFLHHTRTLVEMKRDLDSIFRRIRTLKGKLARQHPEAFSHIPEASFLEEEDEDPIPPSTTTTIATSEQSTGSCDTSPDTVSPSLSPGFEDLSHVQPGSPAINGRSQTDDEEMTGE
inactive: bafetinib -0.131 | [1] 0.045 | dasatinib -0.082 | [4] 0.019 | [5] 0.085 | tipifarnib 0.024 | mubritinib 0.052 | [7] -0.091 | [8] -0.237 | [11] -0.021 | vorinostat -0.046 | citarinostat 0.042 | silmitasertib -0.113 | [9] 0.131 | [10] -0.055

MAGEA8 (UniProt P43361)
UniProt P43361, sequence (P43361 whole entry, looked up): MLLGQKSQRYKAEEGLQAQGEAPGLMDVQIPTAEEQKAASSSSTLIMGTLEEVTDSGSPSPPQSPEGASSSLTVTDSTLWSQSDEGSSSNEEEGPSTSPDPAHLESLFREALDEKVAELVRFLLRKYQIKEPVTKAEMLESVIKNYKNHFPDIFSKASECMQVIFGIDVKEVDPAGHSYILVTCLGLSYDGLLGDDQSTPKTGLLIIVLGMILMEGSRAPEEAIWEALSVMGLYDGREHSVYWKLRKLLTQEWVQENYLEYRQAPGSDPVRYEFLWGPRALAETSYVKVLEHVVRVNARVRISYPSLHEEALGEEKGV
inactive: bafetinib 0.022 | [1] -0.265 | [2] -0.207 | dasatinib 0.019 | [3] 0.016 | [4] 0.008 | [5] -0.003 | tipifarnib -0.01 | [7] -0.135 | [11] 0.034 | vorinostat -0.063 | citarinostat 0.012 | [10] -0.008
active: nilotinib -0.372

MFSD8 (UniProt Q8NHS3)
inactive: bafetinib -0.006 | [1] -0.12 | dasatinib 0.061 | [4] -0.007 | [5] 0.017 | tipifarnib -0.042 | mubritinib -0.002 | [7] 0.02 | [8] -0.115 | [11] -0.076 | vorinostat -0.008 | citarinostat -0.003 | silmitasertib 0.069 | [9] -0.007 | [10] -0.129

MCOLN3 (UniProt Q8TDD5)
inactive: bafetinib -0.03 | [1] -0.183 | nilotinib -0.289 | [2] -0.113 | [3] 0.041 | [5] 0.079 | tipifarnib 0.072 | mubritinib 0.05 | [8] -0.254 | vorinostat 0 | citarinostat 0.095 | silmitasertib 0.083 | [10] 0.159

INTS5 (UniProt Q6P9B9)
inactive: bafetinib -0.035 | nilotinib 0.146 | [2] -0.08 | dasatinib -0.11 | [3] 0.167 | [5] -0.003 | tipifarnib -0.145 | mubritinib 0.23 | [6] 0.015 | [7] -0.116 | [8] -0.079 | [11] -0.175 | entinostat 0.014 | silmitasertib -0.006 | [9] -0.076

LPGAT1 (UniProt Q92604)
inactive: bafetinib -0.086 | nilotinib -0.04 | [2] -0.128 | dasatinib 0.086 | [3] 0.048 | [4] 0.055 | [5] -0.082 | tipifarnib 0.01 | mubritinib 0.067 | [6] 0.038 | [7] 0.048 | [8] -0.102 | [11] 0.063 | entinostat -0.047 | citarinostat 0.157 | silmitasertib -0.015 | [9] -0.015 | [10] -0.108

LENG8 (UniProt Q96PV6)
UniProt Q96PV6, sequence (Q96PV6 whole entry, looked up): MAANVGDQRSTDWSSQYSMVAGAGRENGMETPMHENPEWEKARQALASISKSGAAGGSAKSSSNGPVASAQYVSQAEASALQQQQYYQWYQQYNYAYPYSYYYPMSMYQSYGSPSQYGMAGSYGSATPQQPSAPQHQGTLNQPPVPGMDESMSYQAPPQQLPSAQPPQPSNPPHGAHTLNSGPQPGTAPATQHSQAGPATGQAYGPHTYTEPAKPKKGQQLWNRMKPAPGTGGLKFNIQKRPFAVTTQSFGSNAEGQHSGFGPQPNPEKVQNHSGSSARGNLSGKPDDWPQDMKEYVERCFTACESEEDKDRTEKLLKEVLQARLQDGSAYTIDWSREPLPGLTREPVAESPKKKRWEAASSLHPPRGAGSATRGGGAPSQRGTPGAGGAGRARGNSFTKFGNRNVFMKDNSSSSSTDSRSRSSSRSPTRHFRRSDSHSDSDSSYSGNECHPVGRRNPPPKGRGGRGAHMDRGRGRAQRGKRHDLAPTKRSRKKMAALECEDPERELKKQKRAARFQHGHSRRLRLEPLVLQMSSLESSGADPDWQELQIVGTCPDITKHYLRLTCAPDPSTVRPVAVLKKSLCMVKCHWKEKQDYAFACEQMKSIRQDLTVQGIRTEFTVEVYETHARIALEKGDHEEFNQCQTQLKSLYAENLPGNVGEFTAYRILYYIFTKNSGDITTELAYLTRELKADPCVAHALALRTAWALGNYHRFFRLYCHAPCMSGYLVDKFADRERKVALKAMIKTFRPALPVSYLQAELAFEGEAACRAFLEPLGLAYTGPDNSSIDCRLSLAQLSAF
inactive: bafetinib -0.088 | [1] 0.112 | nilotinib 0.006 | [2] -0.036 | dasatinib -0.388 | [3] -0.146 | [4] -0.039 | [5] -0.031 | mubritinib 0.032 | [6] -0.012 | [7] -0.075 | [8] 0.042 | [11] -0.198 | entinostat 0.085 | vorinostat 0.298 | citarinostat 0 | silmitasertib 0.09 | [9] -0.144 | [10] -0.091
